# Source: PubChem BioAssay (National Center for Advancing Translational Sciences (NCATS))
# Sampled rows, rich in hits. Any-hit rate of the full collection: about 12%.
# PLK1 PBD inh: PLK1 (human) polo-box domain binding inhibition; Potency, µM, for the others: max response, negative = inhibition, most hits filed as inhibitors; 360,000 tested, 2.8% active; P53350; Plk1 PBD binding of FITC phosphopeptide, fluorescence polarization; note: potency is the fitted concentration of half-maximal effect; series mostly up to about 57 µM; % is set by controls: 0 for no effect and ±100 for the full control effect; nearly all actives have a fitted effect of over 65% in size
# Target sequence (P53350 whole entry, looked up, the tested form may be a part): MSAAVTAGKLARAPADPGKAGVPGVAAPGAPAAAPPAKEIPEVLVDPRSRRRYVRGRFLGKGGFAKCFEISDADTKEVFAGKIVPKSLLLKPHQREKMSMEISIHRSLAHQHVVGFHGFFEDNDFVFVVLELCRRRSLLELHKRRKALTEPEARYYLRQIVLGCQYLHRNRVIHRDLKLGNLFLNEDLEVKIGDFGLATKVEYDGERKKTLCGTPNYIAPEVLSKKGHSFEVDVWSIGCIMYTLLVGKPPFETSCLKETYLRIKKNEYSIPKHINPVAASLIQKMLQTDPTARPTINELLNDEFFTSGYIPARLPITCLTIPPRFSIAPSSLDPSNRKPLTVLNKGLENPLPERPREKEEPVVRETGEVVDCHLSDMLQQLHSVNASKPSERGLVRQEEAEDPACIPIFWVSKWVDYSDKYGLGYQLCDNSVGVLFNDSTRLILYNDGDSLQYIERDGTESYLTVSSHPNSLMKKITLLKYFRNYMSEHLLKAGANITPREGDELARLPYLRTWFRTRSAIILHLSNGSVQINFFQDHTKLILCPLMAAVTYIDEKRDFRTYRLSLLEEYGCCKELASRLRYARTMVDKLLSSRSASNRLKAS
# PI5P4K alpha inh: PI5P4K alpha (human) kinase inhibition; P48426; PI5P4Kalpha enzyme, ADP-Glo luminescence, 60 min; stronger effect = lower value; max response, %; 330,000 tested, 1.2% active; AID 652105; active = max response of -50% or lower; inconclusive = between -30% and -50%; inactive = -30% or higher; note: value at the top dose of about 77 µM; % is set by controls: 0 for no effect and ±100 for the full control effect
#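 PI5P4Kalpha ADP-Glo assay; 5 microM ATP final; 60 min RT reaction; HEPES pH 7.4/EGTA/CHAPS, 5% DMSO; controls lacking substrate or enzyme; luminescent end-point.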
# JMJD2A Tudor inh: blocks the human JMJD2A Tudor domain; O75164; Potency, µM (doses to about 114 µM), for the others: at the top dose activity change, negative = inhibition, most hits filed as inhibitors; 390,000 tested, 4.4% active; AID 504339; AlphaScreen JMJD2A-Tudor / H3K4me3 peptide binding; note: potency is the fitted concentration of half-maximal effect; % is set by controls: 0 for no effect and ±100 for the full control effect; nearly all actives have a fitted effect of over 50% in size
# G9a block: blocks human histone lysine methyltransferase G9a; Q96KQ7; G9a H3K9 monomethylation, AlphaScreen, 2 h; Potency, µM (top dose mostly 102 µM), without a hit: at the highest dose activity, negative = inhibition, actives largely listed as inhibitors; 350,000 tested, 8.8% active; AID 504332; note: potency is the fitted concentration of half-maximal effect; % is set by controls: 0 for no effect and ±100 for the full control effect; nearly all actives have a fitted effect of over 75% in size
#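 Quantitative HTS format: methyltransferase activity on a biotin-tagged H3K9 peptide is measured by AlphaScreen, using a rabbit anti-monomethyl-H3K9 antibody with streptavidin donor and anti-IgG acceptor beads. Final levels are 20 nM enzyme, 500 nM peptide, 20 uM SAM; 2 h RT.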
# BAZ2B inh: blocks human BAZ2B | AID 504333 | Q9UIF8 | AlphaScreen BAZ2B-H3K14Ac peptide displacement | 360,000 tested, 4.4% active | Potency, µM (titrated, usually from 114 µM), inactives show at the highest dose activity change, negative = inhibition, usual class: inhibitors; note: potency is the fitted concentration of half-maximal effect; % is set by controls: 0 for no effect and ±100 for the full control effect; nearly all actives have a fitted effect of over 60% in size
#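 In this displacement format the biotinylated H3(5-23) peptide acetylated at Lys14 serves as ligand at 50 nM, with BAZ2B at 50 nM in PBS pH 7.4 containing 0.01% Tween-20. Donor and acceptor beads are 10 ug/mL final.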
# HP1b chromo inh: blocks HP1-beta chromodomain binding to methylated histone tails; Potency, µM (doses to about 114 µM), for the others: at the top dose activity change, negative = inhibition, actives largely listed as inhibitors; 390,000 tested, 0.56% active; AlphaScreen HP1-beta / biotin-H3K9me3 peptide binding; AID 540317; note: potency is the fitted concentration of half-maximal effect; nearly all actives have a fitted effect of over 70% in size
#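 AlphaScreen: HP1-beta (50 nM) preformed 30 min with biotin-H3(1-18)K9me3 peptide (50 nM) in PBS pH 7.4, 0.01% Tween-20. Compound added for 30 min at RT, then streptavidin donor/nickel chelate acceptor beads (10 ug/mL) for 30 min.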
# * hit, by the source's call; ? = inconclusive; . = not tested or not shown; [ ] = dose if it differs, or a comment. Unless noted, calls come from the whole dose curve; as a rule, active = well fitted curve in the direction sought with a large enough effect; inconclusive = small, poorly fitted or top-dose-only effect, or another doubt; inactive = no such curve, though single readings can be large; an effect the other way counts as inactive or inconclusive.
SMILES,PLK1 PBD inh,PI5P4K alpha inh,JMJD2A Tudor inh,G9a block,BAZ2B inh,HP1b chromo inh
CNC(=O)c1c(N)sc2c1CCCCC2,.,.,.,10µM*,-10%,.
COc1ccc(N2CCN(c3cc(C)c4ccc(O)cc4n3)CC2)cc1,5%,3,?,?,45µM*,16%
COc1cc2cccc(OC)c(=O)c2c(O)c1OC,-4%,1,-11%,?,-25%,17%
CCN(CC)CCn1c(C)nc2ccccc21,2%,1,-10%,.,-17%,-2%
Cc1nn(-c2ccccc2)c(N)c1N=Nc1ccccc1,3%,-2,56µM*,45µM*,32µM*,?
Cc1ccc(/C=N/N2CCN(c3ccccn3)CC2)cc1,-4%,10,-31%,?,-32%,0%
O=C(N/N=C/c1ccc(C(=O)O)cc1)C1=NNC(c2ccccc2)(c2ccccc2)C1,?,-22,79µM*,0%,?,35%
Cn1cc(/C=N/Nc2ccccc2)c2ccccc21,-10%,0,50µM*,13µM*,40µM*,?
CCN(CC)CCCC(C)NC(=O)c1c(NC(=O)c2ccccc2)sc2c1CCCC2 (stereo not drawn),-10%,-2,45µM*,79µM*,-14%,-10%
COc1ccc(Cc2n[nH]c(=S)n2N)cc1OC,12µM*,?,7.9µM*,3.2µM*,?,?
Cc1cc(C)c2c(=N)c3ccccc3n(CCCCCCCCn3c4ccccc4c(=N)c4c(C)cc(C)nc43)c2n1,-8%,-67*,?,.,.,-5%
COc1ccc(-c2nc3n(c(=O)c2C#N)CCS3)cc1,-20%,1,4%,-33%,19%,13%
Cc1ccccc1N1CCN(C2=NC(=O)/C(=C/c3cn[nH]c3-c3ccccc3)S2)CC1,-21%,-61*,3%,-26%[59 µM],-1%,25%
CCOC(=O)CN1C(=O)N(CC(=O)OCC)C(c2ccccc2)(c2ccccc2)C1=O,3%,1,-6%,-1%,-1%,38%
CCCCc1nn2c(=O)cc(COC(=O)c3ccc(NC(=O)C(CC)CC)cc3)nc2s1,.,.,-5%,11%[12.7 µM],-10%,30%
COc1ccc(-n2nc3cc(C)c(N)c(Br)c3n2)cc1,3.8µM*,-17,-16%[11.4 µM],?,-3%,-26%
COc1ccc(C(=O)CN2CCN(c3ccc(F)cc3)CC2)cc1,-6%,4,-18%,.,?,25%
CC(=O)C1=C(O)C(=O)N(c2ccc(Br)cn2)C1c1ccc(F)cc1 (stereo not drawn),-16%,-2,1.1µM*,.,56µM*,20%
Nc1ccc(N2CCN(c3ccc(Cl)c(Cl)c3)CC2)cc1,1%,14,45µM*,?,14µM*,18µM*
O=C(c1cnn2c(C(F)F)cc(-c3ccccc3)nc12)N1CCN(Cc2ccc3c(c2)OCO3)CC1,-8%,5,?,-9%,-24%,7%
COc1cc(-c2cc(NC=O)c3ncc(-c4ccc(C(C)=O)cc4)n3c2)ccc1O,-9%,-61*,.,.,.,.
NC(=O)C1CCN(CC(=O)Nc2cc(S(=O)(=O)N3CCOCC3)ccc2N2CCCC2)CC1,-14%,-1,-7%,20µM*,-1%,20%
O=C(Nc1ccc(F)cc1)Nc1ccccc1F,1%,0,-10%,23%,-3%,44%
Cc1ccc(-c2nn(CC(=O)NC3CCCC3)c3c2cnc2ccc(F)cc23)cc1C,.,.,-8%,6%[59 µM],-11%,17%
Cc1ccc(N2CCN(S(=O)(=O)c3ccc(F)c(C(=O)Nc4ccc(Cl)cc4Cl)c3)CC2C)cc1 (stereo not drawn),.,.,-33%,-3%[59 µM],-14%,6%
Cc1ccc(-c2csc3ncnc(OCC(=O)NC(=O)NCc4ccco4)c23)cc1,-23%,.,-34%,56µM*,?,13%
Cc1ccc(-n2cccc2C(=O)NS(=O)(=O)c2ccc(C)cc2)cc1,-10%,-1,-18%,-37%,-34%,50%
Cn1c(N2CCN(c3ccccn3)CC2)nc2c1c(=O)n(Cc1ccccc1Cl)c(=O)n2C,-5%,3,0%,.,.,48%
Cc1cccc(OCC(=O)NCC(=O)N/N=C/c2cc(Br)cc(Br)c2O)c1,-5%,-21,-28%,49%,6%,3%[57 µM]
CCCCN(CCCNC(=O)c1c(C)cc(=O)oc1C)c1ccccc1,-8%,.,50µM*,50µM*,45µM*,?
